This note sets out measurements from PubChem BioAssay.

Results filed as inconclusive are left out. Active and inactive are the calls of the source.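 How the source made its calls, unless noted: active means percent response above a set limit, the screen-wide mean plus 3 SD (cut at about 130% in these data); inactive means the rest.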

Test [1] can be described thus: rapamycin-like changes in RPL19A-GFP expression – cell-based, S. cerevisiae, multiplex flow cytometry, primary screen (AID 1862; in the data active means percent of DMSO control GFP below about 86%;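 further: lower values mimic rapamycin by blocking the RPL19A rise seen in DMSO cells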). As to conditions: S. cerevisiae RPL19A-GFP strain, flow cytometry fluorescence, 3 h; at 10 µM; stronger effect = lower value. (In general: A flow cytometer gives signals particle by particle.)
A short description of test [2]: TOR pathway GLN3 branch reporter MEP2-GFP changes – S. cerevisiae, multiplex flow cytometry, primary screen (AID 1867;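 active means GFP response, as percent of the DMSO control, above the screen-wide mean plus 3 SD, about 139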;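 further: median GFP channel fluorescence of barcode-gated MEP2-GFP cells measured by flow cytometry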). As to conditions: S. cerevisiae MEP2-GFP strain, 3 h, at 10 µM, stronger effect = higher value, 100% means same as DMSO wells.
A short description of test [3]: TOR pathway RTG branch CIT2 reporter changes – S. cerevisiae, GFP fusion, multiplex flow cytometry, primary screen (AID 1870).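 Further: barcoded CIT2-GFP strain pooled with four other GFP strains with rapamycin as positive control; median GFP fluorescence per well over plate mean of DMSO wells so 100% = DMSO.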 To be noted: S. cerevisiae CIT2-GFP expression, 3 h, at 10 µM, stronger effect = higher value.
The nature of test [4]: TOR pathway LAP4-GFP level changes – S. cerevisiae, multiplex flow cytometry, primary screen (AID 1873;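 active means GFP signal, as percent of the solvent control, above the screen mean plus 3 SD, about 149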). To be noted: S. cerevisiae LAP4-GFP expression, 3 h, at 10 µM, stronger effect = higher value.
Test [5] in a line: yeast AGP1-GFP level changes, GLN3 branch – cell-based, multiplex flow cytometry, S. cerevisiae, primary screen (AID 1887;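 active means GFP signal above the screen-wide mean plus 3 SD, that is over about 124.5% of the solvent control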;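 further: AGP1-GFP fusion strain of S. cerevisiae within a five-strain barcoded multiplex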). To be noted: 3 h, at 10 µM, stronger effect = higher value.
A short description of test [6]: reduced mouse 2C T cell binding to pMHC/ICAM-1 vesicles – MLPCN validation set, flow cytometry, LFA-1/ICAM-1 modulator project, pilot screen (AID 2523;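 active means response below a set limit, under 55% cells CD8-positive and vesicle-bound, and CD8 cells' 90th-percentile brightness under 279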;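 on vesicle binding response: mean PE anti-B7-1 fluorescence of CD8+ cells relative to row control; 100% = QL9-loaded vesicles with DMSO vehicle in the same plate row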). To be noted: 2C mouse CD8+ T cells, at 7 µM, stronger effect = lower value; double positive events: measured here: CD8+/vesicle+ event percentage.
The target in test [7] is Integrin beta-1 (Homo sapiens) + Integrin alpha-4 (Homo sapiens) (UniProt P13612+P05556). In words: alpha4beta1 integrin LIBS antibody binding reduction – U937 cells, HUTS-21 mAb, flow cytometry, validation set, VLA-4 allosteric modulator project, pilot screen (AID 2674;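 active means inhibition above 50%, about 3 SD of the validation set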;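 further: antibody binding induced by the VLA-4 ligand LDV present at three times its Kd; 0% = LDV ligand with antibody and no compound and 100% = antibody without LDV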). To be noted: HUTS-21 LIBS mAb binding, at 6.7 µM, stronger effect = higher value, binding induced by LDV ligand.

Test [8] is described as follows: calorie-restriction mimetic ROS inhibitors, yeast – validation compound set, pilot screen (AID 2706;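 active means superoxide response below 65% of plate, a cut near 3 SD across the whole screen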;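 further: yeast exposed to compound for one week at 30 degrees C before staining; 100% = mean of all compound wells on the same plate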). As to conditions: S. cerevisiae aging, superoxide DHE fluorescence; at 10 µM; stronger effect = lower value.
Test [9] deals with Beta-adrenergic receptor kinase 1 (Homo sapiens) (UniProt P25098). Put plainly: GRK2 binders displacing RNA aptamer, biochemical, validation, human GRK2, bead flow cytometry (AID 488806;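 active means aptamer binding inhibition above 30%, about 3 SD of noise from non-fluorescent compounds; inactive means inhibition at or below 30%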). To be noted: bead-bound GRK2, FAM-aptamer displacement, at 10 µM, stronger effect = higher value.
Test [10] has as its target Beta-2 adrenergic receptor (Homo sapiens) (UniProt P07550). Put plainly: agonist-induced loss of surface beta2AR – cell-based, FAP fluorogen, flow cytometry, validation set, pilot screen (AID 504459;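 active means percent response above 42, roughly 3 SD of non-fluorescent test compounds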;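 further: agonist-driven loss of surface beta2AR via internalization measured by FAP dye flow cytometry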). To be noted: Am2.2-beta2AR cells, at 10 µM, stronger effect = higher value.
The target of test [11] is AP-2 complex subunit beta (Homo sapiens) (UniProt P63010). Put plainly: beta-arrestin/AP2 interaction blockers – biochemical, validation set, GST-AP2 beads, flow cytometry, pilot screen (AID 504541;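 active means inhibition above 54%, about 3 SD of non-fluorescent compounds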;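 further: AP2 carries R879A mutation and is captured from E. coli lysate; bead-bound FITC arrestin peptide fluorescence measuring arrestin peptide binding to AP2; 0% = DMSO wells and 100% = excess unlabeled arrestin peptide control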). To be noted: FITC arrestin peptide, at 10 µM, stronger effect = higher value, AP2 beta2 appendage fragment, R879A mutant.
Test [12] can be described thus: cytosolic pH regulators acting via V-ATPase – S. cerevisiae, pHLuorin, HTS validation (AID 504600; in the data active means response above about 15%;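 further: plate controls were DMSO for no effect and reference compound for full effect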). As to conditions: V-ATPase proton transport, at 10 µM, stronger effect = higher value.
Test [13] has as its system anti-desmoglein-3 scFv antibody binding to human DSG3. Put plainly: blockers of pathogenic pemphigus antibody–desmoglein-3 binding – biochemical, validation compound set, bead-based, flow cytometry, pilot screen (AID 588368;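 active means binding below the plate cutoff, the plate median minus 3 SD, with a reading above zero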;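 further: signal is the median channel fluorescence of bead-bound GFP antibody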). As to conditions: Protein G beads, DSG3-Fc, scFv-GFP binding, at 10 µM, stronger effect = lower value.
Test [14] in a line: Nile Red efflux blockade in pump-expressing yeast – validation compound set, multiplex, phenotypic, pilot screen (AID 588506;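 active means efflux inhibition above 0.42, the validation set average plus 4 SD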;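 further: Nile Red retained in cells so higher fluorescence means more efflux inhibition; 0 = negative control wells and 1 = enniatin B 25 µM full block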). As to conditions: S. cerevisiae pump-expressing triplex, Nile Red efflux flow cytometry; at 10 µM; stronger effect = higher value; the pumps come from Candida albicans.
Test [15] has as its target ATP-binding cassette sub-family B member 6 (Homo sapiens) (UniProt Q9NP58). In words: blockers of ABCB6-driven porphyrin uptake – K562-ABCB6 cells, flow cytometry, validation set, pilot screen (AID 588550;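 active means inhibition above the screen-wide mean plus 3 SD, about 51%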;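 further: 0% = DMSO wells and 100% = benzethonium chloride 70 µM positive control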). To be noted: K562-ABCB6 porphyrin accumulation, 1 h, at 10 µM, stronger effect = higher value.
Test [16] is described as follows: AML differentiation inducers, ER-HoxA9 marrow cells – cell-based, GFP/MAC1 double positive, flow cytometry, validation set, primary screen (AID 588685;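 active means differentiation response of at least 50%, scaled between solvent and reference control, from cells with both markers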;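 further: compound exposure lasts four days before antibody staining and flow analysis; 0% = DMSO wells and 100% = 5 µM fulvestrant positive control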). To be noted: stronger effect = higher value, normalized: vehicle 0, fulvestrant 100.

Chain of Integrin beta-1 (Homo sapiens) + Integrin alpha-4 (Homo sapiens) (P05556 whole entry, looked up): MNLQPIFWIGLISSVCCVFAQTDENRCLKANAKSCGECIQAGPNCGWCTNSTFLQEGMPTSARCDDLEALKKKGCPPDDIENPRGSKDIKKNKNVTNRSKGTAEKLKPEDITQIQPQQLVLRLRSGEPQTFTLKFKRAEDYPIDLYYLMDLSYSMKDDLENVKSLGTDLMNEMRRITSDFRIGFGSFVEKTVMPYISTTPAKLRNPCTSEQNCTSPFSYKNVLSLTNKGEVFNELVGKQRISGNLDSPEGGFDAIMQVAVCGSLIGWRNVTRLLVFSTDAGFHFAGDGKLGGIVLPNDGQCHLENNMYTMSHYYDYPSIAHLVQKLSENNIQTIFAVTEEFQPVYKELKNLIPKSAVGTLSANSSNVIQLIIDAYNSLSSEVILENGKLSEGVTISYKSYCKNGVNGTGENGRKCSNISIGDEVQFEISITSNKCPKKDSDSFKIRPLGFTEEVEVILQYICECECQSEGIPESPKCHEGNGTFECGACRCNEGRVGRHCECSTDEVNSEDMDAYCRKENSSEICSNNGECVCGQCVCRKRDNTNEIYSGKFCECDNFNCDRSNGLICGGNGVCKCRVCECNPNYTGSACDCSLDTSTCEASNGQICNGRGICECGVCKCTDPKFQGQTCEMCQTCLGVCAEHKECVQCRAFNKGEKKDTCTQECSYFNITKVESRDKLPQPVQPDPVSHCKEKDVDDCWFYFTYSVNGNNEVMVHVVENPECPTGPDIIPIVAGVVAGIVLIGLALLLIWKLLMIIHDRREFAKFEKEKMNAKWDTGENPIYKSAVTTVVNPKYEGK
Chain of Integrin beta-1 (Homo sapiens) + Integrin alpha-4 (Homo sapiens) (P13612 whole entry, looked up): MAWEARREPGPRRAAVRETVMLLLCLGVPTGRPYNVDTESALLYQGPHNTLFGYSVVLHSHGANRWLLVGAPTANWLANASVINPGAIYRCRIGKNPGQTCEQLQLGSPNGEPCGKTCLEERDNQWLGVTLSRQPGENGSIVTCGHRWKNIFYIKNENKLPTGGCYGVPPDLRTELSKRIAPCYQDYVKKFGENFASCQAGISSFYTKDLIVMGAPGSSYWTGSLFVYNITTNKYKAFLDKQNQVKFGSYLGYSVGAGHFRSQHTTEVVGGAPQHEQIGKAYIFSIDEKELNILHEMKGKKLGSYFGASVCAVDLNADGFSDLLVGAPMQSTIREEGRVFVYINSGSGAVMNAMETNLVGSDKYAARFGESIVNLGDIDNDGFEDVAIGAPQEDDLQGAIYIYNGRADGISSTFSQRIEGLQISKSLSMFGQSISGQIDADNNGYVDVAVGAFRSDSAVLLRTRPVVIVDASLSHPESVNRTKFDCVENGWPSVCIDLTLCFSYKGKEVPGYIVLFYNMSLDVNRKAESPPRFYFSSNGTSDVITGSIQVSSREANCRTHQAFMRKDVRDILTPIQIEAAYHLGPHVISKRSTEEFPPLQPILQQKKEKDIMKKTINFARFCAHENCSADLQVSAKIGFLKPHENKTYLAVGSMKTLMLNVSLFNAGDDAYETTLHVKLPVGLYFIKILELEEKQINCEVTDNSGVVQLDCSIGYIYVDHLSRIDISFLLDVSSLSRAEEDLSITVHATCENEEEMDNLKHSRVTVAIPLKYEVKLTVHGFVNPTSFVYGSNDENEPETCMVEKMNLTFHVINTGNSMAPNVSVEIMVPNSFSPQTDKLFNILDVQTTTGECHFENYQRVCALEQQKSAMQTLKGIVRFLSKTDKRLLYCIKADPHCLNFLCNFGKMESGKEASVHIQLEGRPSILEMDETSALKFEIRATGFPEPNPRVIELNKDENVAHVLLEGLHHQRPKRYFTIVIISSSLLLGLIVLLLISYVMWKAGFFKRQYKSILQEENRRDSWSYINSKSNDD
Chain of ATP-binding cassette sub-family B member 6 (Homo sapiens) (Q9NP58 whole entry, looked up): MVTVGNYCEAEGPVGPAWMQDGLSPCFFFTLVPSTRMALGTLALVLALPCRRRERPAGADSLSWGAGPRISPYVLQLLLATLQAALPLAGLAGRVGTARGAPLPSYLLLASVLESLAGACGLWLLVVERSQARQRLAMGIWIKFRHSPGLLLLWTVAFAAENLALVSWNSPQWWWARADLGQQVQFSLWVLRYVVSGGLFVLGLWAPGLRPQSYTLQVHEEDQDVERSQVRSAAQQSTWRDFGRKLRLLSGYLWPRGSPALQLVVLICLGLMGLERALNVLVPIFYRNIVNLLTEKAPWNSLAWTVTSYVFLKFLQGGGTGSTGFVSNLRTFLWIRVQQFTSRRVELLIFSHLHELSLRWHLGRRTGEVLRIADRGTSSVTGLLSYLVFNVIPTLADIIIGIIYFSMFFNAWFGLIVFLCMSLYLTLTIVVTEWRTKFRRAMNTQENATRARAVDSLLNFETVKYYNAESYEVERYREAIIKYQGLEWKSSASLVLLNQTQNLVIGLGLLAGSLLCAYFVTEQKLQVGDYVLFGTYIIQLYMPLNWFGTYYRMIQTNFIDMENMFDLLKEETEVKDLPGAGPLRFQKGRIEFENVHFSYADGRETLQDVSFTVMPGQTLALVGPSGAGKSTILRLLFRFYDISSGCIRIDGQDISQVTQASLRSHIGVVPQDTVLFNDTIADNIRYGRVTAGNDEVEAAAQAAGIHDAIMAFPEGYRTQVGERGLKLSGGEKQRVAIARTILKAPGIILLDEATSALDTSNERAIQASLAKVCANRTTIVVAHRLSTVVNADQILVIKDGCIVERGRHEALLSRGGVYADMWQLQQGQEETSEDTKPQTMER
Chain of Beta-adrenergic receptor kinase 1 (Homo sapiens) (P25098 whole entry, looked up): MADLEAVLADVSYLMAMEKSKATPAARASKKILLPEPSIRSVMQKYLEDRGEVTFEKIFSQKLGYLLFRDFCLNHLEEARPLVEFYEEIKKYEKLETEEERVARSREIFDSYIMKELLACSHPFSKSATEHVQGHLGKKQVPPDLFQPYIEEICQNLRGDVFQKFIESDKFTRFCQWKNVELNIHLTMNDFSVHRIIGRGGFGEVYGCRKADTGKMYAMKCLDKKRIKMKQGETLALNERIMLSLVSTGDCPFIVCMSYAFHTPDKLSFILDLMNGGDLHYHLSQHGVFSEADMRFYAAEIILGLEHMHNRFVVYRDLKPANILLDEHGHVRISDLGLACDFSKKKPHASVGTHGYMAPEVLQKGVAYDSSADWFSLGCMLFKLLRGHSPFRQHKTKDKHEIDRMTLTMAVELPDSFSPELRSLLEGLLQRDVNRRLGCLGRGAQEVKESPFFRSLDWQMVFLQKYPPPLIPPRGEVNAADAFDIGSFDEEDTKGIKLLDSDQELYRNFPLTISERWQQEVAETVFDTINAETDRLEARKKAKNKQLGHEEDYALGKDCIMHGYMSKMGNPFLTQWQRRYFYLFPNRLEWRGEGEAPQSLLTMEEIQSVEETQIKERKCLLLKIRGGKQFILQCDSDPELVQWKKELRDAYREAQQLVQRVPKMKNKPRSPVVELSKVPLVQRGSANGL
Chain of Beta-2 adrenergic receptor (Homo sapiens) (P07550 whole entry, looked up): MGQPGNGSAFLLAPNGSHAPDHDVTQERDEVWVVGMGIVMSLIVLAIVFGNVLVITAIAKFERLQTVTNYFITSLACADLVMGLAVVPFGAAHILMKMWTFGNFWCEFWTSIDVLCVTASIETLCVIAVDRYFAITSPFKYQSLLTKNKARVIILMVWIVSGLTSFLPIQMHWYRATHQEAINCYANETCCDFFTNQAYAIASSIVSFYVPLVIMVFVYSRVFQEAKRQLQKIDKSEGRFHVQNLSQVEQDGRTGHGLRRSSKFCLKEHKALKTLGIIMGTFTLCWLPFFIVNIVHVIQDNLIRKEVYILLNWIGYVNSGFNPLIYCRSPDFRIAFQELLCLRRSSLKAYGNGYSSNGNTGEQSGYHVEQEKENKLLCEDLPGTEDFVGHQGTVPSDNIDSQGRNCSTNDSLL
Chain of AP-2 complex subunit beta (Homo sapiens) (P63010 whole entry, looked up, the tested form may be a part, one chain of several): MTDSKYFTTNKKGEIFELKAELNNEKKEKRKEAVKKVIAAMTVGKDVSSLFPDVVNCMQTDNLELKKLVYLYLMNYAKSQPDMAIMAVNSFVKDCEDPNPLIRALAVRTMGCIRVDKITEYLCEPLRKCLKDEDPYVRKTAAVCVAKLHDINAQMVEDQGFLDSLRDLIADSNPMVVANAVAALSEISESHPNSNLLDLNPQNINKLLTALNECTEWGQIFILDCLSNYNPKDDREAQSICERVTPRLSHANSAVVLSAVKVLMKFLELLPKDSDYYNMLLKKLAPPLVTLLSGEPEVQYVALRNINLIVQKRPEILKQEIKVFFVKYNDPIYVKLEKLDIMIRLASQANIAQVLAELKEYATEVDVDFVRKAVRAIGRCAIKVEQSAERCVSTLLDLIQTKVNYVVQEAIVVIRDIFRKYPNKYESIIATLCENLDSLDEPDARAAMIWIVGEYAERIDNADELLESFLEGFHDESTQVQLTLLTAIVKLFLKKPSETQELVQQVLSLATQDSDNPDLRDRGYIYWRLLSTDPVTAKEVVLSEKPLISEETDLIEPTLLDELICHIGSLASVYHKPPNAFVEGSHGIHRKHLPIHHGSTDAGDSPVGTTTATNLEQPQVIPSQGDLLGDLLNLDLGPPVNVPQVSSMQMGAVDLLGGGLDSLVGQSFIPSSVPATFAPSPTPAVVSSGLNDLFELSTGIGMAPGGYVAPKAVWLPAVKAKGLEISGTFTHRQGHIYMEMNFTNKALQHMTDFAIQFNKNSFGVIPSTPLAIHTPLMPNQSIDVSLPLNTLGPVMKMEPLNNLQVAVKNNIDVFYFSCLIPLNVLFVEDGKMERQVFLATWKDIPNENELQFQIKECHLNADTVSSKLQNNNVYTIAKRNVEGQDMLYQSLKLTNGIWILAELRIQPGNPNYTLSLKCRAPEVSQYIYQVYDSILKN

In the case of `Nc1ccc2cn[nH]c2c1`, the percent of DMSO control GFP in test [1] is 104% (inactive). Further, the GFP response vs DMSO in test [2] was 97.7% (inactive); in [4], 101% (inactive). The percent response of DMSO control in test [3] was 98.6% (inactive). Further, the GFP response, % of DMSO in [5] is 102% (inactive). Also, in [6], the double positive events was 60.8%. For the same compound, in [6], the vesicle binding response was 109% (inactive). The inhibition in test [7] is -3.77% (inactive); in test [11], 0.32% (inactive); in [15] it was 32% (inactive). Further, the superoxide response (% of plate) in test [8] is 109% (inactive). For the same compound, the aptamer binding inhibition in test [9] was -1% (inactive). The response is 2.17% (inactive) in test [10] and -2.55% (inactive) in test [12]. In addition, the binding (% of control) in [13] was 102% (inactive). Further, in [14], the efflux inhibition (fraction of control) was 0.265 (inactive). For the same compound, the differentiation response in test [16] is -16.3% (inactive).

On to `CC(=O)C1=C(O)C(=O)OC1c1ccc(C)cc1` (centres undefined), for which, in test [1], the percent of DMSO control GFP was 97.1% (inactive). The GFP response vs DMSO in test [2] was 119% (inactive); in test [4] it was 132% (inactive). The percent response of DMSO control in test [3] is 91% (inactive). In addition, the GFP response, % of DMSO in test [5] was 106% (inactive). The double positive events in test [6] is 61%. Also, the vesicle binding response in test [6] was 147% (inactive). In addition, the inhibition was 17.3% (inactive) in test [7], 21.9% (inactive) in test [11] and 7% (inactive) in test [15]. Also, the superoxide response (% of plate) in test [8] was 103% (inactive). Besides, the aptamer binding inhibition in test [9] is 2% (inactive). Further, the results for the response in [10] and in [12] were -1.67% (inactive) and -0.38% (inactive), respectively. The binding (% of control) in test [13] was 101% (inactive). In addition, the efflux inhibition (fraction of control) in [14] was -0.06 (inactive). Further, in [16], the differentiation response is 5.6% (inactive).

Turning to `O=C1OC(c2ccccc2)=C/C1=C/c1cccs1`, the percent of DMSO control GFP in [1] is 106% (inactive). The GFP response vs DMSO in test [2] is 99.3% (inactive); in [4], 86.1% (inactive). Besides, in [3], the percent response of DMSO control is 105% (inactive). Further, the GFP response, % of DMSO in test [5] is 97.3% (inactive). Moreover, the double positive events in test [6] was 64.9%. In addition, the vesicle binding response in [6] was 212% (inactive). In addition, the figures for the inhibition in test [7], in [11] and in test [15] were -2.53% (inactive), 6.48% (inactive) and -5% (inactive), respectively. The superoxide response (% of plate) in [8] is 97.6% (inactive). Further, the aptamer binding inhibition in [9] was 1% (inactive). Also, the response in [10] was -7.02% (inactive); in test [12], -2.38% (inactive). The binding (% of control) in test [13] is 93.3% (inactive). Also, the efflux inhibition (fraction of control) in [14] is -0.1 (inactive). Further, the differentiation response in test [16] was 3.18% (inactive).

With `CCN(CCCCCN(C)C)Cc1cc2ccccc2o1`, the percent of DMSO control GFP in test [1] was 101% (inactive). In addition, the GFP response vs DMSO in [2] is 101% (inactive); in test [4] it was 112% (inactive). Also, the percent response of DMSO control in test [3] is 94.8% (inactive). The GFP response, % of DMSO in test [5] was 106% (inactive). This compound also had a double positive events in test [6] of 64.4%. In addition, the vesicle binding response in test [6] is 206% (inactive). For the same compound, the inhibition in [7] is -0.43% (inactive); in [11], -2.46% (inactive); in [15] it was 10% (inactive). The superoxide response (% of plate) in [8] is 79.9% (inactive). Besides, the aptamer binding inhibition in test [9] was -1% (inactive). Moreover, the response in test [10] is -3.86% (inactive); in [12], 0.31% (inactive). For the same compound, the binding (% of control) in test [13] was 102% (inactive). In addition, the efflux inhibition (fraction of control) in [14] is -0.06 (inactive). In test [16], the differentiation response was 5.6% (inactive).

Regarding `O=c1c2[nH]c3ccccc3c2ncn1CCC1=CCCCC1`, the percent of DMSO control GFP in test [1] was 91.7% (inactive). For the same compound, the GFP response vs DMSO in [2] was 127% (inactive); in test [4] it was 82% (inactive). For the same compound, the percent response of DMSO control in test [3] is 103% (inactive). In addition, the GFP response, % of DMSO in test [5] was 89.6% (inactive). Moreover, in test [6], the double positive events was 62.1%. The vesicle binding response in [6] is 149% (inactive). In addition, the inhibition in test [7] is 14.2% (inactive); in test [11], -5.27% (inactive); in test [15], 13% (inactive). The superoxide response (% of plate) in test [8] is 95.4% (inactive). The aptamer binding inhibition in [9] was -3% (inactive). For the same compound, the response was -1.85% (inactive) in test [10] and 0.28% (inactive) in test [12]. In [13], the binding (% of control) was 101% (inactive). Moreover, in [14], the efflux inhibition (fraction of control) is 0.01 (inactive). In addition, the differentiation response in [16] was 1.64% (inactive).

With `N#Cc1cc2c([nH]c1=O)CCCC2`, the percent of DMSO control GFP in test [1] is 103% (inactive). The GFP response vs DMSO was 98.3% (inactive) in test [2] and 90.7% (inactive) in [4]. In addition, the percent response of DMSO control in [3] is 108% (inactive). Further, the GFP response, % of DMSO in test [5] is 108% (inactive). Further, the double positive events in test [6] came to 63.2%. Besides, the vesicle binding response in [6] is 184% (inactive). Besides, the values for the inhibition in test [7], in test [11] and in test [15] were 16.1% (inactive), -13.1% (inactive) and -2% (inactive), respectively. Also, the superoxide response (% of plate) in test [8] was 89.5% (inactive). Further, in test [9], the aptamer binding inhibition was 0% (inactive). For the same compound, the response in test [10] is -10.3% (inactive); in [12] it was 12.5% (inactive). Besides, in test [13], the binding (% of control) is 97.7% (inactive). Besides, the efflux inhibition (fraction of control) in test [14] is -0.04 (inactive). The differentiation response in [16] was -5.62% (inactive).

Turning to `CC1(C)CC(CC(=O)O)(c2ccc(Cl)cc2)CCO1` (centres undefined), the percent of DMSO control GFP in test [1] was 86% (inactive). The results for the GFP response vs DMSO in test [2] and in test [4] were 126% (inactive) and 85.3% (inactive), respectively. The percent response of DMSO control in test [3] is 96.6% (inactive). Besides, the GFP response, % of DMSO in test [5] is 92.8% (inactive). Besides, in [6], the double positive events is 61.2%. In test [6], the vesicle binding response was 136% (inactive). Further, the inhibition was -0.33% (inactive) in test [7], -8.86% (inactive) in test [11] and 9% (inactive) in test [15]. Further, the superoxide response (% of plate) in test [8] was 94.5% (inactive). Besides, the aptamer binding inhibition in test [9] was 3% (inactive). Moreover, the results for the response in [10] and in test [12] were -2.75% (inactive) and 0.57% (inactive), respectively. In [13], the binding (% of control) is 107% (inactive). The efflux inhibition (fraction of control) in test [14] is -0.17 (inactive). The differentiation response in test [16] is -3.28% (inactive).

In general, inhibition refers to the drop in the measured response relative to a control, in per cent.
